PubChem BioAssay (NCATS)
Records with an inconclusive call do not appear. Activity calls are given as the source filed them. Unless noted, calls follow the shape of the dose curve; as a rule, active = well fitted curve in either direction with a large enough effect (not every such curve was filed as active); inconclusive = small, poorly fitted or top-dose-only effect, or another doubt; inactive = flat fitted curve, though single readings scatter.

How the values were obtained:
[1] = target: Lysosomal acid glucosylceramidase (Homo sapiens) (UniProt P04062); test: Glucocerebrosidase-p2 (AID 348; in the data active = potency below about 10 µM; also: potency is read from the fitted curve at half-maximal effect); conditions: purified GBA, blue fluorogenic substrate, 40 min
Lysosomal acid glucosylceramidase (Homo sapiens), sequence (P04062 whole entry, looked up): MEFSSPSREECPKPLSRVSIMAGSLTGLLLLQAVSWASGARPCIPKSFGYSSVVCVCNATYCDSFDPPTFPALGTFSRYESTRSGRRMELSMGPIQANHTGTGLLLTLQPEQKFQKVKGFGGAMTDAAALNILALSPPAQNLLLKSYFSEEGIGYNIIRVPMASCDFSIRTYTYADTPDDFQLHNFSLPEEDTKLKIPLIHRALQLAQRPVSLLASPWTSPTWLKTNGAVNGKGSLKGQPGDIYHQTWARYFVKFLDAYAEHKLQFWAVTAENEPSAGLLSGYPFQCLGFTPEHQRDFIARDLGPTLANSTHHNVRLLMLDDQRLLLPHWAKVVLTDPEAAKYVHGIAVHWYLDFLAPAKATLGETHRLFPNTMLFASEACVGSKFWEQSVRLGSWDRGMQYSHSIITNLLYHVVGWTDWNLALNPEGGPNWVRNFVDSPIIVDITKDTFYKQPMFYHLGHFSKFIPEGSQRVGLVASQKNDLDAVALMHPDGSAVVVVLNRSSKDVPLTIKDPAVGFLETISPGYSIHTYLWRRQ
Procedure, shortened: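 Compounds titrated from 0.6 nM upwards against 0.2 nM enzyme in pH 5.9 citric acid/KH2PO4, taurocholate, tween-20; blue fluorogenic substrate 80 uM, 40 min room temperature, stopped and read Ex 365/Em 440 for AC50.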

[2] = AP1 Signaling Pathway (AID 357); conditions: ME-180 AP-1-bla reporter, EGF-induced, beta-lactamase ratio, 5 h; at 7.69 µM (top of the series) unless noted;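 also: ME-180 reporter cells stimulated with EGF at its EC50 level; % is scaled to controls: 0 for no effect and ±100 for the full control effect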
Procedure, shortened: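 Beta-lactamase reporter under AP-1 response element, ME-180 background. Stimulus: EC50 EGF. Compound exposure 5 h, 37 °C. Detection: CCF4, 2.5 h RT, 460/530 nm. Values: AC50 from titration.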

[3] = Stat Signaling Pathway (AID 446); conditions: ME-180 SIE beta-lactamase reporter, IL-6 stimulated, 5 h; at 7.69 µM (top of the series) unless noted;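 also: ME-180 cervical cancer cells given 40 pM IL-6 alongside compound; SIE-controlled beta-lactamase reporter measured as 460/530 nm FRET emission ratio; % is scaled to controls: 0 for no effect and ±100 for the full control effect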
Procedure, shortened: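 ME-180 cells carrying a SIE-driven beta-lactamase reporter are stimulated with 40 pM IL-6 for 5 h at 37C in the presence of compound. The 460/530 nm FRET substrate ratio is read after 2.5 h at RT. Data are normalised to 300 pM IL-6 and to 125 nM JAK inhibitor controls.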

[4] = target: Glucocorticoid receptor (Homo sapiens) (UniProt P04150); test: GR-EFC Redistribution (AID 451; calls by dose curve; also: potency is read from the fitted curve at half-maximal effect); conditions: CHO-K1 GR-EFC translocation, beta-gal luminescence, 2 h
Glucocorticoid receptor (Homo sapiens), sequence (P04150 whole entry, looked up, the tested form may be a part): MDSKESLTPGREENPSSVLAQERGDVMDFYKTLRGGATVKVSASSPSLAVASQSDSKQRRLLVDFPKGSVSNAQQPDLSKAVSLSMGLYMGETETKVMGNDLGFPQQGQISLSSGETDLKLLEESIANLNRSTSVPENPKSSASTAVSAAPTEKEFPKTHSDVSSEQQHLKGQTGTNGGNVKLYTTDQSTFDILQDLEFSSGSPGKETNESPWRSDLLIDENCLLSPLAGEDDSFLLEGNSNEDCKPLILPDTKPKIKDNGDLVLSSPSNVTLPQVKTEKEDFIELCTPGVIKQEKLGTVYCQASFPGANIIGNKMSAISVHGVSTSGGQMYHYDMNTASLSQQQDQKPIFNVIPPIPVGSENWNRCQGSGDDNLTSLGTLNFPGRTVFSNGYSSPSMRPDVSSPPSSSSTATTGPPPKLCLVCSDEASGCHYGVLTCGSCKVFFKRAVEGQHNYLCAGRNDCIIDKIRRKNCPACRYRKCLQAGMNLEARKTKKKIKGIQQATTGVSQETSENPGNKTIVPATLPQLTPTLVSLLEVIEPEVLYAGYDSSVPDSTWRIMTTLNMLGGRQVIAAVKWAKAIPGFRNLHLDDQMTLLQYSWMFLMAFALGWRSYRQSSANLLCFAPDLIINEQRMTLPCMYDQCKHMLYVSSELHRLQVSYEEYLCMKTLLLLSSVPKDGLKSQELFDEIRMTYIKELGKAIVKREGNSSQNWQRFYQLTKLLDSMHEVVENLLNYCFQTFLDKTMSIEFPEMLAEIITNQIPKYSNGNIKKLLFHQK
Procedure, shortened: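 CHO-K1 cells stably expressing nuclear-localized β-gal enzyme acceptor and GR fused C-terminally to the enzyme donor fragment; ligand-driven nuclear translocation restores β-gal by complementation. Compounds titrated up to 46 uM final, 2 h at 37 °C; luminescence read.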

[5] = target: Mitogen-activated protein kinase 10 (Mus musculus) (UniProt Q61831); test: JNK3 AlphaScreen Assay (AID 530); conditions: JNK3 lysate, c-Jun phosphorylation; series mostly up to 57.1 µM;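 also: kinase came from lysate of stimulated human HepG2 cells; signal reports phosphorylation of biotinylated GST-cJun 1-79 at Ser73 with 10 µM ATP; % is scaled to controls: 0 for no effect and ±100 for the full control effect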
Procedure, shortened: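 JNK3 came from HepG2 lysates pre-activated with IL-1beta and TNF-alpha and phosphorylated biotinylated GST-cJun (1-79) at 10 uM ATP, pH 7.6, room temperature. Compounds were titrated. AlphaScreen signal used anti-phospho-cJun (Ser73) antibody.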

[6] = target: 3',5'-cyclic-AMP phosphodiesterase 4B (Homo sapiens) (UniProt Q07343); test: qHTS Assay for Inhibitors of PDE-IV (AID 607; active = well fitted activation curve with a large enough effect in the main read-out, with a control signal flat, not every such curve was filed as active; also: % of control where 0% means no effect); conditions: HEK293 ACTOne CNG channel cells, membrane potential fluorescence; series mostly up to 22.9 µM
3',5'-cyclic-AMP phosphodiesterase 4B (Homo sapiens), sequence (Q07343 whole entry, looked up): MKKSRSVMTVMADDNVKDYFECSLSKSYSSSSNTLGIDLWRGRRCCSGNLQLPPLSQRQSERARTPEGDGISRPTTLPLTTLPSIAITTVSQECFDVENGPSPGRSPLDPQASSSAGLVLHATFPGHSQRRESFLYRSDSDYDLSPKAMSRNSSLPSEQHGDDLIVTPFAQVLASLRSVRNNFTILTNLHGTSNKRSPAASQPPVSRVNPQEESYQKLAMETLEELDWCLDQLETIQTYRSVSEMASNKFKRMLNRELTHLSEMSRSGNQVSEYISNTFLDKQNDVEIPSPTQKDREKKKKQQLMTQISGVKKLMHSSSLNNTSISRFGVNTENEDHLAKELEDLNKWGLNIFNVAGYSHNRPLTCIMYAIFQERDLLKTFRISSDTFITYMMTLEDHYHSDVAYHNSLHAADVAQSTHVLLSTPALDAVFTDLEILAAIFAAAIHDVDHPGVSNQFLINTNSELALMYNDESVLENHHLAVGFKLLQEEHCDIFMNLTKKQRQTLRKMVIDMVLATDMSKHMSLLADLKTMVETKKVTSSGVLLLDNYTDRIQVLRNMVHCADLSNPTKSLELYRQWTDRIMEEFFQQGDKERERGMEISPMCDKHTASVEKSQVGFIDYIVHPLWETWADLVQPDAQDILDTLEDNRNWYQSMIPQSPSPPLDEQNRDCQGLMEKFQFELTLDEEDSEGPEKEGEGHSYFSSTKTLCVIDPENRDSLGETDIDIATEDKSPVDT
Procedure, shortened: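 HEK293 ACTOne cells with CNG channel (1000/well), endogenous PDE4; membrane potential dye, compounds up to 22.9 uM final. Fluorescence Ex 535/Em 590; RO 20-1724 (100 uM final) as reference.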

[7] = qHTS Assay for Identification of Small Molecule Agonists for Hypoxia Response Element Signaling Pathway (AID 914; active = well fitted activation curve with a large enough effect in the signal ratio, with a control signal flat, not every such curve was filed as active; the % refers to the signal ratio; also: % of control where 0% means no effect); conditions: ME-180 (cervical carcinoma) HRE-bla reporter, beta-lactamase ratio, CoCl2, 17 h; activation: stronger effect = higher value
Procedure, shortened: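 qHTS titration; ME-180 HRE-bla cells; EC50 CoCl2 co-treatment, 17 h at 37 degrees Celsius; CCF4 dye, ex 405nm, em 460nm and 530nm; %Activity from ratio; AC50.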

[8] = qHTS Assay for Lipid Storage Modulators (AID 1519; calls by dose curve); conditions: Drosophila S3 cells, BODIPY lipid droplet/cell ratio, laser cytometry, cells loaded with oleic acid; for activity change, negative = inhibition: at 57.5 µM (top of the series)
Procedure, shortened: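 Cells seeded at 5,000 per well were treated with compounds over a concentration series and loaded with oleic acid (400 uM, as added). Lipid droplet fluorescence (488 nm excitation, 500-530 nm channel) was read by laser-scanning cytometry and normalized to 20 uM Triacsin C.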

[9] = Primary qHTS for small molecule stabilizers of the endoplasmic reticulum resident proteome: Secreted ER Calcium Modulated Protein (SERCaMP) assay (AID 1508630; active = well fitted curve in the direction sought with a large enough effect; an effect the other way counts as inactive or inconclusive; also: % is scaled to controls: 0 for no effect and ±100 for the full control effect); conditions: SH-SY5Y GLuc-SERCaMP (Gaussia luciferase released on ER calcium loss) secretion, thapsigargin, luminescence; series mostly up to 38.4 µM
Procedure, shortened: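 GLuc-SERCaMP-expressing SH-SY5Y cells, pretreated 16 h with compound, are challenged with thapsigargin to empty ER calcium stores; after 4 h, coelenterazine is added directly to the medium and luminescence is imaged.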

[10] = target: Cytochrome P450 3A4 (Homo sapiens) (UniProt P08684); test: qHTS Assay for Activators of Cytochrome P450 3A4 (AID 885; active = well fitted curve in the direction sought with a large enough effect; an effect the other way counts as inactive or inconclusive; also: nearly all actives have a fitted effect of over 65% in size); conditions: recombinant CYP3A4, Luciferin-PPXE luminescence, 60 min; series mostly up to 57.1 µM
Cytochrome P450 3A4 (Homo sapiens), sequence (P08684 whole entry, looked up): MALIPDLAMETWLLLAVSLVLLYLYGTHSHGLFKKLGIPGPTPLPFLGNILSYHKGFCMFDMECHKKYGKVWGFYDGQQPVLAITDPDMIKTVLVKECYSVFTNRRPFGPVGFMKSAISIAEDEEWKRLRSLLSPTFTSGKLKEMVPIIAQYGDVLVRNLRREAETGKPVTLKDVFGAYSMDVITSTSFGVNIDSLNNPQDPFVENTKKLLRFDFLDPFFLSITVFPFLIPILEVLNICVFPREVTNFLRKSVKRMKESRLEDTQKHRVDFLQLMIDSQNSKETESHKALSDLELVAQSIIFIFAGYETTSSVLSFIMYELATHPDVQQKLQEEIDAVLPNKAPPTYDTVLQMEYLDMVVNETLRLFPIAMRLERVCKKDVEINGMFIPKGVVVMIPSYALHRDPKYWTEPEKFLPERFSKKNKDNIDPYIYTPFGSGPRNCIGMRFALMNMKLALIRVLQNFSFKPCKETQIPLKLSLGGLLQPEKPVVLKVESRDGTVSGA
Procedure, shortened: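 Human CYP3A4 (20 nM) with Luciferin-PPXE at 25 uM (its KM) in 200 mM KPO4; 10 min compound preincubation, then NADPH regeneration and 60 min reaction at RT. Luciferin read by luminescence; normalized to 57 uM ketoconazole full inhibition.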

[11] = target: Cytochrome P450 2C9 (Homo sapiens) (UniProt P11712); test: qHTS Assay for Inhibitors and Substrates of Cytochrome P450 2C9 (AID 883; active = well fitted curve in the direction sought with a large enough effect; an effect the other way counts as inactive or inconclusive; also: % is scaled to controls: 0 for no effect and ±100 for the full control effect; nearly all actives have a fitted effect of over 60% in size); conditions: recombinant CYP2C9, luciferin-H luminescence, 60 min; series mostly up to 57.1 µM
Cytochrome P450 2C9 (Homo sapiens), sequence (P11712 whole entry, looked up): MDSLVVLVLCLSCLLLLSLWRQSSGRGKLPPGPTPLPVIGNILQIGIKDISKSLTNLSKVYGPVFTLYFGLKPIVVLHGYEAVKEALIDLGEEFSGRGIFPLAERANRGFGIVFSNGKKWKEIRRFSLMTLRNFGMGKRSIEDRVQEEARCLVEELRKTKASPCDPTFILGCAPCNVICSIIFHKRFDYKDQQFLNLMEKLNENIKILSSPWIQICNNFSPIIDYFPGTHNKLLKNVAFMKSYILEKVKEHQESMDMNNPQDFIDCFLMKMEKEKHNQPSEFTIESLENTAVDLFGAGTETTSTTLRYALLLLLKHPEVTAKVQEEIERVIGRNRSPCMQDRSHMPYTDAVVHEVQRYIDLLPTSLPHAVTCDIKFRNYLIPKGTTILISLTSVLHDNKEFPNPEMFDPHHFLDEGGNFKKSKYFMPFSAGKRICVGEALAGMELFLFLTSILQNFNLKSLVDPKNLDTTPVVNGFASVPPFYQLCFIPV
Procedure, shortened: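 CYP2C9 deoxyluciferin hydroxylation, 37C, 60 min with NADPH regeneration; 10nM enzyme, 100uM Luciferin-H (KM). Glo detection reagent stopped reaction; luminescence normalized to sulphaphenazole (57uM) full inhibition.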

[12] = measured here: cell count channel max response
[13] = measured here: lipid channel max response

SMILES | Potency [1] | activity change, negative = inhibition [2] | activity, negative = inhibition [3] | Potency [4] | Potency [5] | Potency [6] | activation [7] | activity change, negative = inhibition [8] | max response [8, 12] | max response [8, 13] | outcome [9] | Potency [10] | Potency [11]
CC(C)CN1CC2(CCN(S(=O)(=O)c3ccccc3)CC2)C1 | > 11.4 µM (inactive) | 6.33% (inactive) | -2.48% (inactive) | > 46 µM (inactive) | inactive | inactive | 6.29% (inactive) | -0.648% (inactive) | -17.9% | -14.3% | inactive | – | –
COc1ccccc1CN1CCCC2(CCN(S(=O)(=O)c3ccccc3)CC2)C1 | > 11.4 µM (inactive) | 0.799% (inactive) | – | > 46 µM (inactive) | inactive | inactive | -6.58% (inactive) | 0.969% (inactive) | -4.49% | 1.25% | inactive | – | –
COc1ccccc1CN1CCC2(CC1)CCN(C(=O)c1cccc(F)c1)CC2 | > 11.4 µM (inactive) | -13% (inactive) | – | > 46 µM (inactive) | inactive | inactive | 21.3% (inactive) | 2.42% (inactive) | -4.91% | -3.6% | inactive | – | –
CN1CCC2(CC1)CCN(C(=O)c1cccc(F)c1)CC2 | > 11.4 µM (inactive) | 2.25% (inactive) | – | > 46 µM (inactive) | inactive | inactive | – | -1.77% (inactive) | 3% | 2.59% | inactive | – | –
O=C(c1cnccn1)N1CCC2(CC1)CN(c1ncccn1)C2 | > 11.4 µM (inactive) | -12.2% (inactive) | 21.6% (inactive) | > 46 µM (inactive) | inactive | inactive | – | 6.01% (inactive) | 6.2% | 15.3% | inactive | – | –
COc1ccc(C(=O)N2CCC3(CC2)CCN(c2ccncc2)CC3)cc1 | > 11.4 µM (inactive) | 14.4% (inactive) | 5.85% (inactive) | > 46 µM (inactive) | inactive | inactive | – | -1.55% (inactive) | 12.5% | 14% | inactive | inactive | –
N#Cc1ccc(CN2CC3(CCN(C(=O)c4ccco4)CC3)C2)cc1 | > 11.4 µM (inactive) | -7.09% (inactive) | 4.26% (inactive) | > 46 µM (inactive) | inactive | inactive | – | 4.77% (inactive) | 18.6% | 23.7% | inactive | – | –
O=S(=O)(c1ccccc1)N1CCC2(CC1)CN(c1ccncc1)C2 | > 11.4 µM (inactive) | 0.671% (inactive) | 0.614% (inactive) | > 46 µM (inactive) | inactive | inactive | – | 2% (inactive) | 0.397% | -0.685% | inactive | inactive | inactive
